Assay outcomes from PubChem.
Sampled rows, rich in hits. Any-hit rate of the full collection: about 1.1%.
ERK EGF block: qHTS Assay for Inhibitors of the ERK Signaling Pathway using a Homogeneous Screening Assay; Stimulation with EGF; Potency, µM (titrated, usually from 11.5 µM), hits mostly inhibitors; AID 1454, 2008; 130,000 tested, 0.41% active; HEK293-V1b, EGF-stimulated phospho-ERK AlphaScreen; further: nearly all actives have a fitted effect of over 55% in size
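After overnight plating in 1% FBS, HEK293-V1b cells received test compound for half an hour, then a 5 min pulse of EGF (25 nM); ERK phosphorylation in lysates was read by bead-based AlphaScreen.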
KinaseGlo FLuc: Counterscreen for Luciferase (Kinase-Glo TM) Inhibition; Luciferin 4-monooxygenase (Photuris pensylvanica), Q27757; Kinase-Glo luciferase, ATP luminescence, 8 min; Potency, µM (doses to about 38.3 µM), hits mostly inhibitors; 200,000 tested, 0.28% active; AID 1379, 2008; further: nearly all actives have a fitted effect of over 60% in size
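Light output from Kinase-Glo luciferase with luciferin and 10 uM ATP in 50 mM imidazole pH 7.2, KCl, MgCl2, Tween 20, BSA; compound pin-delivered, 8-min ambient incubation, then luminescence read.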
NPSR antagonist: qHTS Assay for Antagonists of the Neuropeptide S Receptor: cAMP Signal Transduction. Q6W5P4. CHO-NPSR cells, cAMP TR-FRET, antagonist mode. Potency, µM (highest dose often 38.3 µM), hits mostly inhibitors. 220,000 tested, 1% active; further: nearly all actives have a fitted effect of over 50% in size
Target sequence (Q6W5P4 whole entry, looked up): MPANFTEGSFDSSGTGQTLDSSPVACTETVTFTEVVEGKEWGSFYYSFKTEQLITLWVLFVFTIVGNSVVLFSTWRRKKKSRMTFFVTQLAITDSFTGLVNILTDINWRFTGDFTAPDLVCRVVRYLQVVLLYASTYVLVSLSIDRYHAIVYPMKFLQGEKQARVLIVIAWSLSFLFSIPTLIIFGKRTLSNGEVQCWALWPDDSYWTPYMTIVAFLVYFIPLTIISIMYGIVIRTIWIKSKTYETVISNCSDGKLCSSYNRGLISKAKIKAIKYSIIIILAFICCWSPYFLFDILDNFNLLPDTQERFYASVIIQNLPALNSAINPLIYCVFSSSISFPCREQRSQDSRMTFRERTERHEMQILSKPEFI
IMPase Li inh: qHTS Assay for Identifying the Cell-Membrane Permeable IMPase Inhibitors: Potentiation with Lithium; Potency, µM (top dose mostly 59.4 µM), hits mostly inhibitors; 210,000 tested, 0.35% active; CHO-M1 cells, IP1 TR-FRET (IP-One), carbachol + lithium;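 further: IP1 builds up when IMPase is blocked and the TR-FRET signal falls; nearly all actives have a fitted effect of over 50% in size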
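Concentration–response in CHO-M1 cells, lithium-potentiated; 30 min at 37C. IP1 detected by competitive TR-FRET after 10 min lysis at RT. Hill-fitted AC50.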
Numbers stand for hits; i = inactive; ? = inconclusive; nt = not tested or not shown; ! = a repeat was not active; [ ] = dose if it differs, or a comment. The call rests on the fitted dose curve; in most records, active means well fitted curve in the direction sought with a large enough effect; inconclusive means small, poorly fitted or top-dose-only effect, or another doubt; inactive means no such curve, though single readings can be large; an effect the other way counts as inactive or inconclusive.

SMILES | ERK EGF block | KinaseGlo FLuc | NPSR antagonist | IMPase Li inh
O=C(Nc1ccc(N2CCN(c3ncccc3C(F)(F)F)CC2)nc1)c1cccs1 | 14µM | nt | ? | nt
COc1cccc2c1C(=O)c1c(O)c3c(c(O)c1C2=O)C[C@@](O)(C(=O)CO)C[C@@H]3O[C@H]1C[C@H](N)[C@H](O)[C@H](C)O1 | 28µM | i | ? | i
CC(=O)C1=C(O)C(=O)N(Cc2cccnc2)C1c1ccccc1Cl (centres undefined) | nt | i | ? | i
Cc1cccc(-n2c(C)cc(/C=C3\C(=N)N4N=C(CC(C)C)SC4=NC3=O)c2C)c1 | i | i | i | i
O=C1N/C(=C\c2ccc(O)cc2)C(=O)c2ccccc21 | nt | 13µM | i | i
O=C(c1ccccc1)c1cc2ccc(O)cc2oc1=O | nt | 11µM | i | i
Cc1ccc(-n2c(-c3ccc(Br)cc3)c[n+]3c2CCc2ccc4cccnc4c2-3)cc1 | nt | i | 10µM | i
O=C(NCc1ccco1)c1cc2ccc(O)cc2oc1=O | nt | 5µM | i | ?
N/C(=N\OC(=O)c1cccs1)c1ccccc1 | i | 10µM | i | i
Cc1ccccc1NC(=O)Cn1nnc(-c2ccc(N3CCOCC3)cc2)n1 | nt | i | i | 10µM
Cc1ccc(-c2cc(-c3ccccc3)c3c(N)c(S(C)(=O)=O)sc3n2)cc1 | nt | i | i | 10µM
CC[C@H]1C(c2cccc(Cl)c2)=NN(c2ccccc2)[C@@H]1CO | nt | i | nt | 22µM
Cc1onc(-c2ccccc2Cl)c1C(=O)Nc1nnc(-c2ccc(Br)cc2)s1 | nt | i | i | 8.9µM
C=CC1=C2C=C(C3CC3)N(CCOC)C=C2C(=O)C(C)(OC(=O)c2ccco2)C1=O (centres undefined) | nt | i[7.66 µM] | nt | i
Cc1ccc2[nH]c3c(N4CCc5ccccc5C4)ncnc3c2c1 | nt | i | ? | i
O=C(Nc1nc(-c2ccccc2)cs1)c1cccc([N+](=O)[O-])c1 | nt | i | i | i
CC(=O)c1cccc(NC(=O)Nc2csc3c2CCCC3)c1 | 25µM | nt | i | i
CC1=C(C(=O)O)N2C(=O)[C@@H](NC(=O)[C@@H](N)c3ccc(O)cc3)[C@@H]2SC1 | i | i | nt | i
CS(=O)(=O)c1sc2nc(-c3cccs3)cc(-c3ccccc3)c2c1N | nt | i | 10µM | ?
CCCCC/C=C\C\C=C/C=C/C=C/[C@@H](SC[C@H](NC(=O)CC[C@H](N)C(=O)O)C(=O)NCC(=O)O)[C@@H](O)CCCC(=O)O | nt | nt | nt | i
CC(=O)[C@@H]1[C@H]2[C@H](C(=O)[C@H]3OC[C@@H]2O3)[C@H]2C=Cc3ccccc3N21 | i | ? | nt | i
Cc1ccc(/C=C/C(=O)N2CCc3ccccc32)o1 | i | i | i | i
CCc1cc2cc3c(cc2nc1SCC(=O)Nc1nccs1)OCO3 | nt | i | 10µM | 13µM
NC(=NCCCCCCN=C(N)/N=C(\N)Nc1ccc(Cl)cc1)/N=C(\N)Nc1ccc(Cl)cc1 | 22µM! | i | nt | i
COc1ccc(C(=O)O/N=C(/C)c2cccs2)cc1 | nt | 13µM | i | i
SMILES | ERK EGF block | KinaseGlo FLuc | NPSR antagonist | IMPase Li inh
O=S(=O)(Cc1ccccc1)c1nnnn1C1CCCCC1 | i | i | nt | i
Cc1ccc(/C(N)=N/OC(=O)c2cccs2)cc1 | i | i | i | i
O=C(Nc1ccon1)c1ccc2c(c1)OCO2 | nt | i | i | ?
COC(=O)C1=C(C)NC(C)=C(C(=O)OCCCN2CCC(c3ccccc3)(c3ccccc3)CC2)C1c1cccc([N+](=O)[O-])c1 (centres undefined) | nt | nt | nt | i
COc1ccc2c(c1O)C(=O)c1ccccc1C2=O | i | nt | i | i
O=C(O)c1ccc(N=NNc2cccc([N+](=O)[O-])c2)cc1 | i | i | i | i
O=C(NCc1cccnc1)/C(=C\c1ccc(-c2ccc(Cl)c(Cl)c2)o1)S(=O)(=O)c1ccccc1 | i | i | 13µM | i
COc1ccc2cc(CN(CC3COCCO3)S(=O)(=O)c3c(C)cc(C)cc3C)c(=O)[nH]c2c1 (centres undefined) | nt | i | i | i
Cn1nccc1C(=O)Nc1ccc2c(c1)OCCO2 | i | 13µM | i | i
COc1ccc(-c2nc3cnc(N4CCN(C)CC4)nc3n(Cc3cccs3)c2=O)cc1 | nt | nt | nt | i
CCOC(=O)CC1C(=O)NCCN1c1nc2c(C)cccn2c(=O)c1/C=C1\SC(=S)N(CC(C)C)C1=O (centres undefined) | i | nt | 10µM | nt
COc1ccc(OC)c(/C=N/NC(=O)c2[nH]ncc2Br)c1 | i | nt | i[7.67 µM] | nt
O=C1c2ccccc2-c2cc([N+](=O)[O-])c([N+](=O)[O-])cc21 | nt | i[7.66 µM] | nt | i
COC(=O)CNC(=O)C1(C)C=CC2(CCCCC2)N1C(C)=O (centres undefined) | i | i | nt | i
COc1ccccc1CNc1ncncc1-c1ccc(N(C)C)cc1 | 20µM | i | nt | i
Nc1ccc(-c2nc3ccc(-c4nc5ccc(N)cc5[nH]4)cc3[nH]2)cc1 | i | i | i | 10µM!
CN(C)c1ncc2nc(-c3ccc(Cl)cc3)c(=O)n(-c3ccccc3)c2n1 | nt | nt | nt | 2.8µM
Cc1ccc(C#N)c(SCC(=O)Nc2nccs2)n1 | i | i | ? | 13µM
COCCNc1ncnc2ccc(-c3c(C)noc3C)cc12 | nt | nt | nt | i
CCOC(=O)C(C(=O)OCC)c1cc(Br)c2noc3c2c1C(=O)c1ccccc1-3 | nt | i | 4µM | i
CC1=C/C(=N\OS(=O)(=O)c2ccccc2)C(C)=CC1=O | nt | i | 2.5µM | i
Cn1nc(C(=O)Nc2ccc3c(c2)OCCO3)cc1C(=O)O | i | 11µM | i | i
Cc1cc(S(=O)(=O)Nc2ccccc2C(=O)O)ccc1F | nt | i | nt | nt
CN(C)CCCCNC(=O)c1ccc(-n2c(=O)c(=O)[nH]c3ccccc32)cc1 | nt | i | nt | nt
COc1cc(/C=N/N=C(N)N)ccc1OCc1ccc(Cl)cc1 | i | i | i | i
SMILES | ERK EGF block | KinaseGlo FLuc | NPSR antagonist | IMPase Li inh
Cc1cc(NC(=O)c2ccc3c(c2)OCO3)ccc1NC(=O)c1ccco1 | i | 11µM | i | i
CNC1C(O)C2OC3OC(C)CC(=O)[C@@]3(O)O[C@H]2[C@H](NC)C1O (some centres undefined) | i | i | nt | i
O=C(COc1ccccc1)NNc1c2ccccc2nc2ccccc12 | nt | i | 10µM | i
O=C(CSc1ccccc1)Nc1nccs1 | i | i | i | i
COc1ccc(-c2nc3cnc(N(C)C)nc3n(-c3ccccc3)c2=O)cc1 | nt | nt | nt | i
COc1ccc(NS(=O)(=O)c2cc(NC(=O)C3CCCO3)ccc2N2CCCCC2)cc1 (centres undefined) | i | nt | 10µM | i
O=C(O)c1ccc(NS(=O)(=O)c2cccc3ccccc23)cc1 | nt | i | nt | nt
CCSc1nc(-c2ccccc2)c(C#N)c(=O)[nH]1 | nt | i | i | 2µM
Cn1cccc1C(=O)N1CCC2(CCN(C(=O)Nc3ccccc3)CC2)CC1 | i | i | nt | i
O=C(Nc1ccc2nc(-c3ccco3)c(-c3ccco3)nc2c1)N1CCCCCC1 | nt | i | 10µM | i
O=C(NNc1c2ccccc2nc2ccccc12)c1ccc(O)cc1 | ? | i | i | i
COc1cc(/C=C2/C(=O)c3cccc([N+](=O)[O-])c3C2=O)c(Br)cc1O | 28µM | 11µM | 10µM | i
Cc1ccc(S(=O)(=O)N(CC(=O)O)c2cccc(Cl)c2)cc1 | nt | i | nt | nt
COc1c(C2=CC(=O)N(C)C2=O)c2c(n1C)C(=O)c1ccccc1C2=O | i | i | nt | i
O=c1cc(-c2ccccc2)[nH]c2nc3ccccc3n12 | nt | 13µM | i | i
NCC(=O)N[C@@H](CCCN=C(N)N)C(=O)NCC(=O)N[C@@H](CC(=O)O)C(=O)N[C@@H](CC(N)=O)C(=O)N1CC[C@@H](C(=O)O)C1 | nt | i | nt | i
